FMDV antiviral: High Throughput Screening for Foot and Mouth Disease Virus Antivirals | FMDV antiviral cell-based qHTS | Potency, µM (doses to about 57.9 µM), for inactives: at the top dose activity change, negative = inhibition, most hits filed as inhibitors | 1.2% of 410,000 active | AID 1159524, 2015; calls by dose curve; tested in HEK293T cells; also: read-out not given here; potency is read from the fitted curve at half-maximal effect; nearly all actives have a fitted effect of over 45% in size
HCMV inh: qHTS Assay for inhibitors of the human cytomegalovirus (HCMV). HFF cells, HCMV-luciferase reporter, 72 h; stronger effect = lower value. activity change, negative = inhibition, % at 57.5 µM. 4.5% of 410,000 active. AID 1259415, 2018; in the data active = activity change below about -60%; inconclusive = no clear call, values can overlap the other calls; inactive = above about -39%
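Screen run at 2 compound doses on HFFs infected with reporter HCMV, MOI 1 PFU/cell. Luciferase activity from cell lysates at 72 h post infection gave inhibition relative to buffer-only and Salinomycin wells.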
MARV entry inh: qHTS for inhibitors of binding or entry into cells for Marburg Virus. 1.8% of 300,000 active. Marburg virus pseudotyped entry inhibition, cell reporter. Potency, µM (top dose mostly 37.8 µM), for the others: at the highest dose activity change, negative = inhibition, hits mostly inhibitors. AID 540276, 2011; calls by dose curve; tested in HEK293 cells; also: potency is read from the fitted curve at half-maximal effect
Vaccinia Venus: qHTS for Stage-Specific Inhibitors of Vaccinia Orthopoxvirus: Venus Reporter Primary qHTS; Vaccinia virus Venus reporter expression, fluorescence; Potency, µM (top dose mostly 36.5 µM), for inactives: top-dose activity change, negative = inhibition, most hits filed as inhibitors; 0.46% of 330,000 active; AID 720580, 2013; calls by dose curve; tested in A549 cells; also: potency is read from the fitted curve at half-maximal effect; nearly all actives have a fitted effect of over 30% in size
LASV entry inh: qHTS for Inhibitors of binding or entry into cells for Lassa Virus | 1.2% of 300,000 active | Potency, µM (top dose mostly 37.9 µM), without a hit: at the highest dose activity change, negative = inhibition, actives largely listed as inhibitors | Lassa virus pseudotype entry inhibition, cell reporter; calls by dose curve; tested in HEK293 cells; also: potency is read from the fitted curve at half-maximal effect; nearly all actives have a fitted effect of over 50% in size
Vaccinia mCherry: qHTS for Stage-Specific Inhibitors of Vaccinia Orthopoxvirus: mCherry Reporter Primary qHTS | Vaccinia virus mCherry reporter infection, fluorescence | 0.63% of 310,000 active | Potency, µM (highest dose often 36.5 µM), inactives show at the top dose activity change, negative = inhibition, actives largely listed as inhibitors | AID 720579, 2013; calls by dose curve; tested in A549 cells; also: potency is read from the fitted curve at half-maximal effect; nearly all actives have a fitted effect of over 35% in size
* = called active by the depositor; i = inactive; ? = inconclusive; / = not tested or not shown; ! = a repeat was not active; [ ] = remark or other dose. The list is not random: actives were taken first. Their share in the collection is about 6.5%. % is scaled to controls: 0 for no effect and ±100 for the full control effect.

SMILES | FMDV antiviral | HCMV inh | MARV entry inh | Vaccinia Venus | LASV entry inh | Vaccinia mCherry
Cc1cccc2c1-c1sc(C(=O)N3CCN(c4cccc(Cl)c4)CC3)cc1CO2 | -12% | -8 | 20%[46.1 µM] | -2% | / | -7%
COc1ccc(CCNC(=O)c2ccc3c(c2)N(Cc2ccc(F)cc2)CCS3)c(OC)c1 | -16% | -38 | 7.9µM* | -15% | -30%[46.1 µM] | -9%
O=C(Nc1nc2ccccc2[nH]1)c1ccccc1OC(F)F | -39% | 80 | ? | -7% | ? | -2%
Cc1cc(C(=O)Nc2ccccc2-c2nc(CNC(=O)C3(C)CCCCC3)c(C)o2)c(C)o1 | 1% | / | / | 2% | / | -8%
O=C1NC2C3CC(c4ccccc43)C12 (configuration not stated) | -22% | -70* | / | -11% | / | -3%
CC(C)Cc1ccc(C(C)C(=O)Nc2ccccc2O)cc1 (configuration not stated) | ? | -82* | ? | -25% | ? | ?
Cc1ccc(-n2c(C3CC3c3ccc(Cl)cc3)n[nH]c2=S)cc1 (configuration not stated) | 0% | -30 | 3% | / | -7% | /
COCCCNC(=O)CN1C(=O)COc2ccc(S(=O)(=O)N3CCCC3)cc21 | 13% | -6 | -11%[46.1 µM] | 0% | 1%[46.1 µM] | 3%
COc1ccc(NC(=O)CSc2ccccc2)c([N+](=O)[O-])c1 | 20% | -40 | ? | 1% | -8%[46.1 µM] | -26%
COc1ccc(CCNC(=O)Cn2c(=O)n(-c3cc(OC)c(OC)c(OC)c3)c(=O)c3ccccc32)cc1OC | -16% | 7 | ? | 3% | 12%[46.1 µM] | -2%
CC1CCN(C(=O)c2[nH]cnc2C(=O)N(C)Cc2ccccc2)CC1 | 1% | -62* | / | -4% | / | -11%
O=C(Nc1ccc(S(=O)(=O)N2CCCCCC2)cc1)c1[nH]ncc1[N+](=O)[O-] | / | -87* | / | / | / | /
OCCC#Cc1ccc(F)c(-c2noc3ccccc23)c1 | / | -10 | / | / | / | /
Cc1ccc(Cl)cc1S(=O)(=O)N1CCC(C(=O)NC2CCN(Cc3ccccc3)CC2)CC1 | -14% | -72* | ? | 0% | -12%[46.1 µM] | -19%
Cn1c(=O)c(C(=O)CCl)c(N)n(Cc2ccccc2)c1=O | ? | 26 | -16% | 13µM* | -8% | ?
COc1ccc2sc(N(CCN(C)C)C(=O)/C=C/c3cccs3)nc2c1 | ? | -76* | / | / | / | /
CCOC(=O)c1sc(N(Cc2ccccc2)C(=O)COC(=O)c2ccccc2O)nc1C | 21% | 12 | ? | -12% | -24% | i
CCN(CCCN(C)C)c1ccc(/C=C/c2ccnc3ccccc23)cc1 | / | / | / | 7% | / | -19%
Cc1ccc(C(c2sc3nc(-c4ccco4)nn3c2O)N2CCCCC2)cc1 (configuration not stated) | 25% | 21 | / | -3% | 13%[46.1 µM] | -5%
C[C@H](O)[C@@H]1CN2CCc3c([nH]c4ccc(-c5ccc6c(c5)OCO6)cc34)[C@@H]2C[C@@H]1N(C)C(=O)NC1CCCCC1 | -2% | -86* | / | ? | / | ?
COc1ccc(/C=C2\C=Cc3ccccc32)cc1OC | / | / | / | -12% | / | 3%
CCN1CCCC1CNC(=O)c1ccc2c(c1)NC(=O)/C(=C\c1ccccc1Cl)S2 (configuration not stated) | -20% | -63* | / | -26% | / | -12%
COc1ccc(C2c3c(-c4ccccc4O)n[nH]c3C(=O)N2Cc2ccco2)cc1OC (configuration not stated) | -3% | -31 | -14%[46.1 µM] | -17% | ? | -3%
Cc1c(-c2ccccc2)c(=O)oc2c(CN3CCCC3)c(O)ccc12 | 12% | 2 | / | 0%[7.34 µM] | 3%[46.1 µM] | -6%[7.34 µM]
CN1CCN(c2cc(N3CCc4ccccc4C3)c(F)cc2[N+](=O)[O-])CC1 | -24% | -14 | ? | ? | ? | 10µM*
SMILES | FMDV antiviral | HCMV inh | MARV entry inh | Vaccinia Venus | LASV entry inh | Vaccinia mCherry
CCCC(=O)N1CC(=O)Nc2ccc(C)cc2C1c1ccc(F)cc1 (configuration not stated) | -20% | -25 | / | -10% | / | -33%
COc1cc(S(=O)(=O)Nc2ccc(C(=O)NCC(=O)O)cc2)ccc1NC(C)=O | 0% | 59 | 18%[46.1 µM] | -4% | 14% | -8%
COc1ccccc1N1CCN(S(=O)(=O)CCNC(=O)C23CC4CC(CC(C4)C2)C3)CC1 | 14µM* | -13 | / | / | / | /
O=c1oc2ccccc2c(O)c1[C@H]1c2ccc(O)cc2Oc2c1c(=O)oc1ccccc21 | ? | -93* | / | / | / | /
COc1ccc(NC(=O)c2[nH]c(C)c(C(C)=O)c2C)cc1S(=O)(=O)N1CCOCC1 | -17% | 161 | 8% | -7% | 0% | -12%
COC(=O)CSc1nc2ccc(NC(=O)c3ccccc3C(=O)N3CCOCC3)cc2s1 | -17% | -64* | -2% | -3% | -2% | -13%
O=C(Nc1ccc(-c2nc3ccccc3o2)cc1)c1cc(-n2cnnc2)ccc1Cl | -28% | -97* | ? | / | ? | /
O=C(Nc1cccn(Cc2c(Cl)cccc2Cl)c1=O)c1ccccc1Cl | ? | -31 | ? | / | -6% | /
CN[C@H]1C[C@@H](N)[C@H](O)[C@@H](O[C@@H]2O[C@H](CO)[C@H](O)[C@@H]3OC4(O[C@H]23)O[C@H](C(N)CO)[C@H](O)[C@H](O)[C@H]4O)[C@@H]1O (some centres not stated) | 9% | / | / | -6% | / | -8%
CCCn1c(SCC(=O)NC2CCCCC2)nnc1-c1cccnc1 | 6% | -65* | 0%[46.1 µM] | -16% | 1%[46.1 µM] | -1%
C[C@H](NC(=O)OC(C)(C)C)c1nnc(SCc2ccc(Cl)cc2Cl)o1 | -8% | -11 | ? | -9% | ? | -7%
COCCNCc1nc2sc(C)c(-c3ccccc3)c2c(=O)[nH]1 | -10% | -101* | -2% | -5% | -9% | i
Cc1ccc(C(=O)Nc2ccc(Cl)cn2)cc1 | -10% | 50 | 7.3µM* | -28% | ? | ?
O=C1CC(c2ccccc2)=Nc2ccc(Br)cc2N1 | 7% | -68* | ? | -25% | ? | -27%
CCCCCCCCCCCCCCCC(=O)OC(CC(=O)O)C[N+](C)(C)C (configuration not stated) | -23% | 43 | 22µM*! | ? | ? | ?
COc1ccc2[nH]cc(CCNc3ncncc3-c3ccccc3OC)c2c1 | -7% | / | / | / | / | /
CCOc1ccc(S(=O)(=O)N2CCCCC2)cc1NC(=O)Cc1cc(OC)c(OC)c(OC)c1 | -24% | -88* | / | -25% | / | -6%
NC(=O)c1c(Br)n(C2OC(CO)C(O)C2O)c2ncnc(N)c12 (configuration not stated) | -21% | -83* | ? | ? | ? | 11µM*
COc1ccc(C2c3[nH]c4ccccc4c3CCN2Cc2cccn2-c2ncccn2)cc1C (configuration not stated) | -2% | -99* | 7.1µM* | -2% | ? | -3%
CN(Cc1ccc2ccccc2c1)C(=O)c1ccc(C(F)(F)F)cc1 | -5% | -62* | 2%[46.1 µM] | 4% | 20%[46.1 µM] | -28%
CCOc1ccc(NC(=O)c2c(NC(=O)c3ccccc3Br)sc3c2CCC(C)C3)cc1 (configuration not stated) | -2% | -36 | / | -10% | 6%[46.1 µM] | -12%
